# Results taken from PubChem BioAssay (EPA / NIEHS).
# Records with an inconclusive call do not appear. The source made the active and inactive calls. Rule for the calls: active = hit-call score of the fitted dose curve at least 0.9, where 1 is the maximum; inconclusive = response in the unintended direction; inactive = score below 0.9.
# Test: Tanguay_ZF_120hpf_YSE_legacy: (Legacy) Oregon State University Tanguay Lab 120 Hour Post-fertilization zebrafish Assay for Yolk Sac Edema (AID 2283634)
# Procedure, shortened: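 Presence or absence of yolk sac edema was recorded at 120 hpf in surviving larvae. These were wild-type Tropical 5D embryos, chorion removed at 4 hpf, held in static exposure at 28C from 6 hpf with 0.64% DMSO vehicle.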
row,SMILES,outcome
1,ClC(Cl)(Cl)c1ccccc1,inactive
2,Cc1ccc(O)cc1C,inactive
3,CC(Cl)(Cl)C(=O)O,inactive
4,Cc1cccc(N)c1,inactive
5,CCNc1nc(Cl)nc(NC(C)(C)C)n1,inactive
6,[N-]=[N+]=[N-],inactive
7,CC(C)(C)OOC(C)(C)C,inactive
8,CCN(CC)c1ccccc1,inactive
9,CCOc1ccc(C(C)(C)COCc2cccc(Oc3ccccc3)c2)cc1,inactive
10,CCOC(=O)c1ccccc1C(=O)OCC,inactive
11,Cc1ccc([N+](=O)[O-])cc1C,inactive
12,Nc1cc2c3c(c1)C(c1ccccc1)=N[C@@H](NC(=O)c1cccnc1)C(=O)N3CC2,inactive
13,CC(C)(C)c1ccc(O)cc1,inactive
14,CCCCCCCc1ccc(O)cc1,inactive
15,CCCCN(CCCC)SN(C)C(=O)Oc1cccc2c1OC(C)(C)C2,inactive
16,CCCCN(CCCC)N=O,inactive
17,CCCN(CCC)c1c([N+](=O)[O-])cc(C(C)C)cc1[N+](=O)[O-],inactive
18,CN(C)C(=O)Cl,inactive

# Test: Tanguay_ZF_120hpf_AXIS_legacy: (Legacy) Oregon State University Tanguay Lab 120 Hour Post-fertilization zebrafish Assay for Body Axis Malformation (AID 2283635)
# Procedure, shortened: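 Binary scoring of axis defects at 120 hpf under brightfield, fitted positive versus DMSO. Tropical 5D embryos, chorion removed by pronase at 4 hpf, were singly exposed in sealed, dark plates at 28C from 6 hpf; DMSO 0.64% final.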
row,SMILES,outcome
1,ClC(Cl)(Cl)c1ccccc1,inactive
2,Cc1ccc(O)cc1C,inactive
3,CC(Cl)(Cl)C(=O)O,inactive
4,Cc1cccc(N)c1,inactive
5,[N-]=[N+]=[N-],inactive
6,CC(C)(C)OOC(C)(C)C,inactive
7,CCOC(=O)c1ccccc1C(=O)OCC,inactive
8,CCOP(=S)(Oc1ccc([N+](=O)[O-])cc1)c1ccccc1 (centres undefined),inactive
9,Cc1ccc([N+](=O)[O-])cc1C,inactive
10,Cc1ccc(N)cc1N,inactive
11,CC(C)(C)c1ccc(O)cc1,inactive
12,CCCCCCCc1ccc(O)cc1,inactive
13,CCCCN(CCCC)SN(C)C(=O)Oc1cccc2c1OC(C)(C)C2,inactive
14,CCCCN(CCCC)N=O,inactive
15,Nc1ccc(Cl)cc1,inactive

# Test: Tanguay_ZF_120hpf_EYE_legacy: (Legacy) Oregon State University Tanguay Lab 120 Hour Post-fertilization zebrafish Assay for Eye Malformation (AID 2283636)
# Procedure, shortened: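 Read-out is binary presence or absence of eye malformation, scored by brightfield microscopy at 120 hpf. Single larvae were exposed from 6 hpf in embryo medium containing 0.64% DMSO, with DMSO as baseline.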
row,SMILES,outcome
1,ClC(Cl)(Cl)c1ccccc1,inactive
2,Cc1ccc(O)cc1C,inactive
3,CC(Cl)(Cl)C(=O)O,inactive
4,Cc1cccc(N)c1,inactive
5,[N-]=[N+]=[N-],inactive
6,CC(C)(C)OOC(C)(C)C,inactive
7,CCOc1ccc(C(C)(C)COCc2cccc(Oc3ccccc3)c2)cc1,inactive
8,CCOC(=O)c1ccccc1C(=O)OCC,inactive
9,CCOP(=S)(Oc1ccc([N+](=O)[O-])cc1)c1ccccc1 (centres undefined),inactive
10,Cc1ccc([N+](=O)[O-])cc1C,inactive
11,Cc1ccc(N)cc1N,inactive
12,CC(C)(C)c1ccc(O)cc1,inactive
13,CCCCCCCc1ccc(O)cc1,inactive
14,CCCCN(CCCC)N=O,inactive
15,CN(C)C(=O)Cl,inactive
16,Nc1ccc(Cl)cc1,inactive
